BRCA1 expr act – increases BRCA1 expression | MCF7-BRCA1-FFLuc reporter, luminescence, 48 h; response scale: scaled: vehicle 0%, 10 µM genistein 100% | Potency, µM (series often up to 46.1 µM), for the others: at the top dose activation, actives largely listed as activators | actives 1.1% (n = 380,000); note: nearly all actives have a fitted effect of over 80% in size
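Compounds are tested at multiple concentrations on MCF7 BRCA1-luciferase reporter cells seeded at 2000 per well; after 48 h, a single luminescence end-point is taken and curves fitted to the normalized data.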
Integrin act MD – integrin-mediated muscular dystrophy alleviation activation | alpha7betagal myoblasts, beta-gal FDG fluorescence, 48 h | Potency, µM (top dose mostly 38.3 µM), without a hit: top-dose activation, usual class: activators | actives 0.064% (n = 350,000) | AID 624291;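 note: 100% = response of the positive control SU9516; nearly all actives have a fitted effect of over 60% in size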
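Alpha7betagal+/- myoblasts (passage 13) were plated 16-24 hr, then exposed to compounds (1:260 dilution of DMSO stock) for 48 hours at 37C. After MPER lysis, β-galactosidase reporter activity was read as FDG fluorescence (ex 480/em 540) after 30 minutes.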
GLP1R ag – activates the human GLP-1 receptor. HEK293 GLP-1R CRE-luciferase, luminescence, 4-6 h; cells express a hypersensitive GLP-1R form. Potency, µM (series often up to 45.6 µM), inactives show at the top dose activation, hits mostly activators. actives 0.007% (n = 380,000). AID 624172. P43220; note: % of control where 0% means no effect
Target sequence (P43220 whole entry, looked up): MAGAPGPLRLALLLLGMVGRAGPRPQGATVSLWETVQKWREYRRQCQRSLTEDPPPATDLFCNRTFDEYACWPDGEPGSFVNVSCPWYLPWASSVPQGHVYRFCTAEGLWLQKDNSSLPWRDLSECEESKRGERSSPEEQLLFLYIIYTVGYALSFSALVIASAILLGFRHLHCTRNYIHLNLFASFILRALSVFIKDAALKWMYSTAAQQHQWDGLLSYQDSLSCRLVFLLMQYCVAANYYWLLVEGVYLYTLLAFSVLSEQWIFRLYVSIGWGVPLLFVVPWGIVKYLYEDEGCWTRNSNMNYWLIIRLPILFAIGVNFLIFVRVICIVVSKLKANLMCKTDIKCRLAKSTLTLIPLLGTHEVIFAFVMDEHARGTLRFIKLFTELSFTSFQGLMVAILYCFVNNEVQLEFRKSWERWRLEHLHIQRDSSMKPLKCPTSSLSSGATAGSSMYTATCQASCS
HEK293 tox – cytotoxicity in counter-screen for GLP-1R inverse agonists; actives 0.13% (n = 410,000); Potency, µM (highest dose often 38.3 µM), for the others: at the top dose activity change, negative = inhibition, most hits filed as inhibitors; HEK293 cAMP-luciferase reporter cells, luminescence, 24 h;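 note: loss of luciferase light is scored as toxicity; % is set by controls: 0 for no effect and ±100 for the full control effect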
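Step one: seed cells (200 cells/uL, DMEM with 10% Nu serum, 1% pen-strep). Step two: 12-hour incubation at 37 deg C. Step three: pin 23 nL compound, incubate 24 hr. Step four: add luciferase reagent, read luminescence 12 min later.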
GLP1R inv ag – acts as inverse agonist at human GLP-1 receptor; actives 1.6% (n = 410,000); AID 624417; HEK293 GLP-1R CRE-luciferase, luminescence, 24 h; GLP-1R form is constitutively active; Potency, µM (highest dose often 38.3 µM), inactives show top-dose activity change, negative = inhibition, usual class: inhibitors; note: % is set by controls: 0 for no effect and ±100 for the full control effect; nearly all actives have a fitted effect of over 55% in size
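GLP-1R inverse agonism mode: basal reporter luminescence in engineered HEK293 cells measured after one day of compound exposure at 37 deg C, with a 12 min room-temperature detection step.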
Active calls of the source: *; [ ] = another dose, or the depositor's remark. The list is not random: actives were taken first. Their share in the collection is about 2.7%. Calls come from the whole dose curve; as a rule, active = well fitted curve in the direction sought with a large enough effect; inconclusive = small, poorly fitted or top-dose-only effect, or another doubt; inactive = no such curve, though single readings can be large; an effect the other way counts as inactive or inconclusive. Potency is the fitted concentration of half-maximal effect.

Results for Cc1cc(C)nc(-n2nc(C)c3c2NC(=O)CC3c2ccccc2OC(C)C)n1 (stereo not given) ?
HEK293 tox: -2%; GLP1R inv ag: 10%

What do the screens show for `O=C(CNC(=S)NC(=O)C1CCCCC1)c1ccccc1`?
BRCA1 expr act: 6.3µM*; Integrin act MD: 12%; GLP1R ag: 7%; HEK293 tox: 12%; GLP1R inv ag: 14%

Results for COc1ccc(N/N=C(\C#N)C(=N)SCc2ccccc2)cc1 ?
BRCA1 expr act: -12%; Integrin act MD: -9%; GLP1R ag: 13%; HEK293 tox: inconclusive; GLP1R inv ag: 0.28µM*

Results for CCN(CC)CCN(Cc1cc2cc(C)ccc2[nH]c1=O)C(=O)Nc1ccccc1OC ?
BRCA1 expr act: 1%; Integrin act MD: 1%; GLP1R ag: -9%; HEK293 tox: inconclusive; GLP1R inv ag: 13µM*

Results for Cc1ccc(Nc2ncc(C(=O)N3CCN(c4ccc(F)cc4)CC3)c3ccccc23)cc1Cl ?
BRCA1 expr act: -31%; GLP1R ag: -2%; HEK293 tox: 6%; GLP1R inv ag: 2.8µM*

How did CC(C)(C)NC(=O)C(c1ccc(-c2ccccc2)cc1)n1c(=O)c(-c2cc3ccccc3[nH]2)nc2ccccc21 (stereo not given) do in these assays?
HEK293 tox: 493%; GLP1R inv ag: inconclusive

How did Oc1ccc(Cl)cc1-c1cc(-c2ccco2)[nH]n1 do in these assays?
BRCA1 expr act: -82%; Integrin act MD: -43%; GLP1R ag: -28%; HEK293 tox: inconclusive; GLP1R inv ag: 10µM*

How did Cc1cccc(OCC(=O)Nc2cc(-c3nc4cc(Cl)ccc4o3)ccc2C)c1 do in these assays?
BRCA1 expr act: 6%

How did O=C(CNc1ccc2ccccc2c1)N/N=C/c1ccc(OC(=O)/C=C/c2ccco2)cc1 do in these assays?
BRCA1 expr act: -41%; Integrin act MD: 10%; GLP1R ag: 3%; HEK293 tox: -22%; GLP1R inv ag: inconclusive

What do the screens show for `CC(NC(=O)CN(c1ccc(Cl)cc1Cl)S(=O)(=O)c1ccccc1)c1ccccc1` (stereo not given)?
HEK293 tox: -5%; GLP1R inv ag: 8.9µM*

Results for CCCCCCC(O)C/C=C\CCCCCCCC(=O)O (stereo not given) ?
GLP1R ag: 1%

What do the screens show for `CC(=O)Nc1ccc(C(=O)NCCc2ccccc2)cc1`?
BRCA1 expr act: 13µM*; Integrin act MD: 3%; GLP1R ag: -1%; HEK293 tox: 9%; GLP1R inv ag: 38%

Results for CC1CCN(c2ccccc2NC(=S)NC(=O)c2ccco2)CC1 ?
BRCA1 expr act: -50%; Integrin act MD: 2%; GLP1R ag: 3%; HEK293 tox: inconclusive; GLP1R inv ag: 10µM*

Results for Cc1ccc(-c2cc(C(=O)N3CCN(S(=O)(=O)c4ccc(Br)s4)CC3)[nH]n2)c(C)c1 ?
HEK293 tox: -3%; GLP1R inv ag: inconclusive

Results for CN(C(=S)Nc1ccc(SC(F)F)cc1)C(c1ccccc1)c1ccccc1 ?
BRCA1 expr act: -58%; Integrin act MD: -57%; GLP1R ag: -1%; HEK293 tox: -20%; GLP1R inv ag: inconclusive

How did CC(=O)c1cc2c(=O)c3ccccc3oc2nc1C do in these assays?
BRCA1 expr act: 10µM*; Integrin act MD: -11%; GLP1R ag: -11%; HEK293 tox: -9%; GLP1R inv ag: 14%

How did CSc1ccc(/C=C2\C=C(C(O)c3ccc(SC)cc3)c3ccccc32)cc1 (stereo not given) do in these assays?
BRCA1 expr act: 0%

How did CC(C)C(=O)Nc1nnc(CCc2ccccc2)s1 do in these assays?
BRCA1 expr act: 62%; Integrin act MD: 22%; GLP1R ag: 13%; HEK293 tox: -1%; GLP1R inv ag: -7%

How did CCCCCOC(=O)C1=C(C)Nc2nnnn2C1c1ccccc1Cl (stereo not given) do in these assays?
BRCA1 expr act: -2%; Integrin act MD: -20%; GLP1R ag: 9%; HEK293 tox: -29%; GLP1R inv ag: 10µM*

How did CCOC(=O)c1ccc2c(c1)N(CC(=O)Nc1ccc(CC)cc1)C(=O)c1ccccc1S2 do in these assays?
BRCA1 expr act: 10%; GLP1R ag: 0%; HEK293 tox: 0%; GLP1R inv ag: 1%

What do the screens show for `COc1ccc(NC(=O)c2cc(-c3cccs3)on2)cc1`?
BRCA1 expr act: 4.5µM*; Integrin act MD: 2%; GLP1R ag: 3%; HEK293 tox: 12%; GLP1R inv ag: -1%

How did COc1ccc(C2CC2/C(=N/OC(=O)c2cccs2)c2ccccc2)cc1 (stereo not given) do in these assays?
BRCA1 expr act: 7.1µM*; Integrin act MD: 16%; GLP1R ag: 9%; HEK293 tox: -28%; GLP1R inv ag: inconclusive

How did CCc1ccc(NC(=O)c2cnn3ccccc23)cc1 do in these assays?
BRCA1 expr act: -65%; Integrin act MD: 14%; GLP1R ag: -5%; HEK293 tox: 18%; GLP1R inv ag: 5µM*

What do the screens show for `O=c1[nH]c(SCc2ccccc2Cl)nc2c1CCC2`?
BRCA1 expr act: 18%; Integrin act MD: -18%; GLP1R ag: 15%; HEK293 tox: 9%; GLP1R inv ag: 0%

How did Cc1cc(C)c2[nH]c(O)c(N=NC(=S)NCC3CCCO3)c2c1 (stereo not given) do in these assays?
BRCA1 expr act: -8%; Integrin act MD: -21%; GLP1R ag: 11%; HEK293 tox: 8.9µM*; GLP1R inv ag: inconclusive

Results for CCN(CC)C(=O)c1ccc2nc(-c3ccccc3)c(-c3ccccc3)nc2c1 ?
BRCA1 expr act: 1%; Integrin act MD: 35%; GLP1R ag: 2%; HEK293 tox: 6%; GLP1R inv ag: 5µM*

Results for O=C(Nc1cccnc1)OCc1ccccc1 ?
BRCA1 expr act: inconclusive; Integrin act MD: -5%; GLP1R ag: 2%; HEK293 tox: 13%; GLP1R inv ag: 13%

How did N#Cc1c(-n2ncnc2-c2ccccc2C(F)(F)F)sc2c1CCCCC2 do in these assays?
HEK293 tox: -2%; GLP1R inv ag: -2%

Results for CCc1nc2c(OCc3ccc(F)cc3)cccn2c1N(C)C(=O)c1ccco1 ?
BRCA1 expr act: 26%; GLP1R ag: 9%; HEK293 tox: -4%; GLP1R inv ag: 19%

What do the screens show for `CC(C)C(=O)Nc1cccc(COc2ccc(CN(CCc3ccccc3)C(=O)OC(C)(C)C)cc2)c1`?
BRCA1 expr act: -16%; Integrin act MD: -7%; GLP1R ag: -1%; HEK293 tox: 13%; GLP1R inv ag: 6.3µM*

Compound activity (PubChem BioAssay)
